# A number with no mark means an inactive call. Records with an inconclusive call do not appear. Entries that show only a call come without a potency. Calls of active or inactive are those of the source. Unless noted, the call rests on the fitted dose curve; in most records, active means well fitted curve in the direction sought with a large enough effect in the repeat runs; inconclusive means weak or mixed curves; inactive means no such curve, though single readings can be large; an effect the other way counts as inactive or inconclusive.
# How the values were obtained:
# [1] = qHTS assay to identify small molecule agonists of the constitutive androstane receptor (CAR) signaling pathway - cell viability counter screen (AID 1224836); further: nearly all actives have a fitted effect of over 45% in size
# Outline: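 Cell viability multiplexed with the CAR agonist screen: CellTiter-Fluor fluorescence after 23 hr at 37 C. HepG2-CYP2B6-hCAR cells got compounds at 15 concentrations with PK11195 at 0.75 uM final.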
# [2] = target: Nuclear receptor subfamily 1 group I member 3 (Homo sapiens) (UniProt Q14994); assay: qHTS assay to identify small molecule antagonists of the constitutive androstane receptor (CAR) signaling pathway (AID 1224838);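 further: HepG2 cells stably expressing hCAR with CYP2B6 luciferase reporter stimulated by CITCO; nearly all actives have a fitted effect of over 40% in size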
# Outline: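 Cell line: HepG2 double-stable for hCAR and CYP2B6-2.2kb reporter. Agonist: CITCO, 50 nM final. Compounds: 15 concentrations, 24 h, 37 C. Detection: ONE-Glo luminescence.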
# [3] = target: Nuclear receptor subfamily 1 group I member 3 (Homo sapiens) (UniProt Q14994); assay: qHTS assay to identify small molecule agonists of the constitutive androstane receptor (CAR) signaling pathway (AID 1224839);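 further: HepG2 cells stably carrying human CAR and a CYP2B6 luciferase reporter; nearly all actives have a fitted effect of over 15% in size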
# Outline: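 Luminescent ONE-Glo read-out after 24 hr, 37 C exposure of double-stable HepG2-CYP2B6-hCAR reporter cells to a 15-point compound series, in the presence of 0.75 uM PK11195 (final).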
# [4] = qHTS assay to identify small molecule antagonists of the estrogen related receptor signaling pathway with the pleiotropic PPARgamma coactivator (PGC) from Tox21 10K library - cell viability counter screen (AID 1224840; active means well fitted cell-killing curve with a large enough effect in the repeat runs, not every such curve was filed as active; further: nearly all actives have a fitted effect of over 40% in size)
# Outline: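 Following seeding of 2,000 PGC/ERR cells/well and 6 hours' incubation, test compounds were delivered in DMSO. The plates then sat 17.5 hours at 37 C before a fluorogenic live-cell protease reagent (CellTiter-Fluor) was read after 30 min.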
# [5] = qHTS assay to identify small molecule antagonists of the estrogen related receptor signaling pathway with the pleiotropic PPARgamma coactivator (PGC) from Tox21 10K library (AID 1224841; call rule not given here; further: actives are mostly falling curves and most rising ones were filed inactive; nearly all actives have a fitted effect of over 50% in size)
# Outline: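 qHTS antagonist format: PGC/ERR cells, 2k/well, compound in DMSO by pin transfer after 6 h attachment, 18 h treatment at 37 C, One-Glo luminescence read at 30 min.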
# [6] = qHTS assay to identify small molecule agonists of the estrogen related receptor signaling pathway with the pleiotropic PPARgamma coactivator (PGC) from Tox21 10K library (AID 1224842); further: nearly all actives have a fitted effect of over 15% in size
# Outline: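 Luminescence from One-Glo (30 min, room temperature) measured after PGC/ERR cells had 18 h at 37 C with pinned compound (23 nL in DMSO). Cells had been seeded at 2,000 per well and pre-incubated 6 h.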
# [7] = qHTS assay to identify small molecule agonists of the hypoxia (HIF-1) signaling pathway - cell viability counter screen (AID 1224844; calls by dose curve; further: nearly all actives have a fitted effect of over 50% in size)
# Outline: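 Cells (HRE-bla ME-180, 2,000 per well) sat 5 hrs at 37C, got compound for 17 hrs, were read for CCF4-AM FRET, and were finally lysed with CellTiter-Glo for a 30 min room-temperature luminescence read.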
# [8] = qHTS assay to identify small molecule agonists of H2AX (AID 1224845; active means well fitted activation curve with a large enough effect in the signal ratio in the repeat runs, not every such curve was filed as active; the % refers to the signal ratio)
# Outline: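 Phospho-H2AX Ser139 measured by HTRF (ex 320 nm; em 665 and 620 nm) after 24 hr antibody incubation. Compounds, 15 concentrations, 0.76% DMSO, were applied to CHO-K1 cells for 3hr at 37C before lysis.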
# [9] = qHTS assay to identify small molecule agonists of H2AX - cell viability counter screen (AID 1224847; calls by dose curve;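 further: wild-type CHO-K1 cells; top concentration of the series differs between compounds; nearly all actives have a fitted effect of over 30% in size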)
# Outline: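 Counter-screen for viability: CellTiter-Glo ATP luminescence read after 3 h compound treatment (15-point titration, 0.76% DMSO final) of CHO-K1 cells at 37C, with 30 min room-temperature reagent incubation.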
# [10] = qHTS assay to identify small molecule antagonists of the estrogen related receptor (ERR) signaling pathway from Tox21 library (AID 1224848); further: nearly all actives have a fitted effect of over 50% in size; further: potency means the concentration at half of the fitted maximal effect
# Outline: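 Antagonist-mode screen of the Tox21 10K library in an NTP-provided ERR reporter cell line; 18 h compound exposure at 37 C, luminescence measured with ONE-Glo.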
# [11] = qHTS assay to identify small molecule agonists of the estrogen related receptor (ERR) signaling pathway from Tox21 library (AID 1224849; calls by dose curve; further: nearly all actives have a fitted effect of over 15% in size); conditions: ERR reporter cell line, ONE-Glo luciferase, 18 h; at 42.5 µM (top of the series)
# Outline: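 Screening used an NTP-provided ERR luciferase cell line. Compounds in DMSO were added 6 h after seeding and left 18 h at 37 C before a 30 min ONE-Glo step and luminescence reading.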
# [12] = qHTS RealTime-Glo MT Cell Viability Assay in HEK293 cells - 32 hour (AID 1224868); further: nearly all actives have a fitted effect of over 50% in size; further: potency means the concentration at half of the fitted maximal effect; on activity change, negative = cytotoxic: top concentration of the series differs between compounds
# Outline: (§1)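 Viability tracked continuously by luminescence as live cells reduce a prosubstrate for NanoLuc; HEK293 cells preincubated 5 h, compound-treated at 37 C, and read at 0, 8, 16, 24, 32 and 40 h.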
# [13] = A CellTox Green Cytotoxicity Assay to monitor cytotoxicity in HEK293 cells - 0 hour (AID 1224869); further: nearly all actives have a fitted effect of over 50% in size
# Outline: (§2)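 Fluorescence intensity, read at 0, 8, 16, 24, 32 and 40 h of compound treatment, reflected dye binding to DNA of dead HEK293 cells; compounds (23 nL, DMSO) were added 5 h after plating cells with reagent.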
# [14] = qHTS RealTime-Glo MT Cell Viability Assay in HepG2 cells - 40 hour (AID 1224870); further: nearly all actives have a fitted effect of over 50% in size
# Outline: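 Real-time viability: cells seeded at 600 per well together with NanoLuc and cell-permeant prosubstrate, compounds added after 5 h incubation. Luminescence tracked at 0, 8, 16, 24, 32 and 40 h of exposure.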
# [15] = A CellTox Green Cytotoxicity Assay to monitor cytotoxicity in HEK293 cells - 40 hour (AID 1224871); further: nearly all actives have a fitted effect of over 45% in size
# Outline: as §2
# [16] = qHTS RealTime-Glo MT Cell Viability Assay in HEK293 cells - 16 hour (AID 1224872); further: nearly all actives have a fitted effect of over 50% in size; further: potency means the concentration at half of the fitted maximal effect; on activity change, negative = cytotoxicity: top concentration of the series differs between compounds
# Outline: as §1
# [17] = qHTS assay to identify small molecule antagonists of the constitutive androstane receptor (CAR) signaling pathway - cell viability counter screen (AID 1224837); further: nearly all actives have a fitted effect of over 45% in size
# Outline: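 Counter screen run in HepG2-CYP2B6-hCAR cells: 4 hr settle, compound titration (15 concentrations) with 50 nM CITCO, 23 hr at 37 C/5% CO2, CellTiter-Fluor fluorescence.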
# [18] = target: Thyrotropin receptor (Homo sapiens) (UniProt P16473); assay: qHTS assay to identify small molecule agonists of the thyroid stimulating hormone receptor (TSHR) signaling pathway (AID 1224843; calls by dose curve; further: nearly all actives have a fitted effect of over 45% in size)
# Outline: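 Screening of the Tox21 10K collection used HEK293 cells engineered with TSHR at 800 cells per well. After a 30-min room-temperature compound exposure, HTRF cAMP reagents were added and fluorescence recorded 1 h later.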
# [19] = qHTS RealTime-Glo MT Cell Viability Assay in HepG2 cells - 24 hour (AID 1224867); further: nearly all actives have a fitted effect of over 50% in size
# Outline: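 Viability was tracked continuously by NanoLuc luminescence from prosubstrate reduced by living HepG2 cells, at successive time points over 40 h of compound exposure. Cells with reagent were preincubated 5 h at 37 °C before compound addition.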
# [20] = qHTS assay to identify small molecule agonists of the hypoxia (HIF-1) signaling pathway (AID 1224846; active means well fitted activation curve with a large enough effect in the signal ratio in the repeat runs, not every such curve was filed as active; the % refers to the signal ratio)
# Outline: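 A low-serum medium (0.5% dialyzed FBS) holding 2,000 HRE-bla ME-180 cells per well is preincubated for 5 hrs, dosed with compounds by pintool, and kept a further 17 hrs at 37C, 5% CO2 before CCF4-AM FRET detection of beta-lactamase.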
# Chain of Nuclear receptor subfamily 1 group I member 3 (Homo sapiens) (Q14994 whole entry, looked up): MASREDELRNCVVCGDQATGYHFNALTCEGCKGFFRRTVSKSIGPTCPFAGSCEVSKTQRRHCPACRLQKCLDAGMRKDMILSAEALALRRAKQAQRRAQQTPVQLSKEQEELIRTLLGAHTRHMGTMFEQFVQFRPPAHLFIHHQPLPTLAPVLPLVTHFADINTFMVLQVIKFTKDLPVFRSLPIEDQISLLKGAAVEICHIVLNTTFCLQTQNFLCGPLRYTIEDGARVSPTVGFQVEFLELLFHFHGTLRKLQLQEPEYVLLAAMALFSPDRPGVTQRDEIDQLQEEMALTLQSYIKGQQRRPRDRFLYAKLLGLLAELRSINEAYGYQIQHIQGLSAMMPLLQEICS
# Chain of Thyrotropin receptor (Homo sapiens) (P16473 whole entry, looked up): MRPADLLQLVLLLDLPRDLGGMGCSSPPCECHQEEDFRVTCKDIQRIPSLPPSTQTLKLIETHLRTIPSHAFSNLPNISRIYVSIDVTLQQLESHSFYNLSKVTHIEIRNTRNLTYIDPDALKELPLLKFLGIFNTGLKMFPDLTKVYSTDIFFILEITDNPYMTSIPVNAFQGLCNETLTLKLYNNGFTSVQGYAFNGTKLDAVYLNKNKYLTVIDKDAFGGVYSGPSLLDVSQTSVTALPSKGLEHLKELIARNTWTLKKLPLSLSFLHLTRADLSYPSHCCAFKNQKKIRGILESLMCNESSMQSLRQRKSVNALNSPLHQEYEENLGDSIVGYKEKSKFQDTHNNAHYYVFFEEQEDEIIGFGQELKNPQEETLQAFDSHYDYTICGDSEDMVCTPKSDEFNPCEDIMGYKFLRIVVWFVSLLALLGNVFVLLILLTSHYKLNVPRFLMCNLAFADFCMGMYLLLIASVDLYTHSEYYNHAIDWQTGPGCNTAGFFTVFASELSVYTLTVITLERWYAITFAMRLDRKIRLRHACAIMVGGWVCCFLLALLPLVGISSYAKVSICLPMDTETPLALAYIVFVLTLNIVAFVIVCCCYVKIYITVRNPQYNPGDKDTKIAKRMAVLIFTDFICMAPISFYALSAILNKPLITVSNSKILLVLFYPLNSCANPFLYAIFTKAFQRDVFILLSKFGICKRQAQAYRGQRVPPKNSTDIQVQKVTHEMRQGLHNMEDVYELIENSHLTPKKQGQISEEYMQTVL
structure (smiles),measurement,setting,value
COc1ccc2c(c1)c(CC(=O)OC/C=C(\C)CC/C=C(\C)CCC=C(C)C)c(C)n2C(=O)c1ccc(Cl)cc1,Potency,[1],inactive
same,Potency,[2],inactive
same,Potency,[3],inactive
same,Potency,[4],inactive
same,Potency,[5],inactive
same,Potency,[6],inactive
same,Potency,[7],inactive
same,Potency,[8],inactive
same,Potency,[9],inactive
same,Potency,[10],inactive
same,"activity change, positive = activation",[11],-0.248%
same,Potency,[12],inactive
same,Potency,[13],inactive
same,Potency,[14],inactive
same,Potency,[15],inactive
same,Potency,[16],inactive
O=C(O)[C@H](O)[C@@H](O)[C@H](O[C@@H]1O[C@H](CO)[C@H](O)[C@H](O)[C@H]1O)[C@H](O)CO,Potency,[1],inactive
same,Potency,[17],inactive
same,Potency,[4],inactive
same,Potency,[18],inactive
same,Potency,[7],inactive
same,Potency,[8],inactive
same,Potency,[9],inactive
same,Potency,[19],inactive
same,Potency,[12],inactive
same,Potency,[13],inactive
same,Potency,[15],inactive
CC(N=C(NC#N)Nc1ccncc1)C(C)(C)C (stereo not drawn),Potency,[1],inactive
same,Potency,[17],inactive
same,Potency,[4],inactive
same,Potency,[18],inactive
same,Potency,[7],inactive
same,Potency,[8],inactive
same,Potency,[9],inactive
same,Potency,[10],inactive
same,"activity change, positive = activation",[11],-15.5%
same,Potency,[19],inactive
same,Potency,[12],inactive
same,Potency,[13],inactive
same,Potency,[14],inactive
same,Potency,[15],inactive
same,Potency,[16],inactive
COC1=C(OC)C(=O)C(CCCCCCCCCCO)=C(C)C1=O,Potency,[1],inactive
same,Potency,[2],inactive
same,Potency,[3],inactive
same,Potency,[4],inactive
same,Potency,[6],inactive
same,Potency,[10],18.8 µM (active)
same,"activity change, positive = activation",[11],-46.7%
same,Potency,[12],5.35 µM (active)
same,Potency,[13],inactive
same,Potency,[14],inactive
same,Potency,[15],inactive
same,Potency,[16],2.39 µM (active)
O=C(O)Cc1ccc2c(c1)C(=O)c1ccccc1CO2,Potency,[1],inactive
same,Potency,[17],inactive
same,Potency,[4],inactive
same,Potency,[18],inactive
same,Potency,[7],inactive
same,Potency,[8],inactive
same,Potency,[20],inactive
same,Potency,[9],inactive
same,Potency,[19],inactive
same,Potency,[12],inactive
same,Potency,[13],inactive
same,Potency,[15],inactive
same,Potency,[16],inactive
C[C@H]1NCc2cc(-c3ccc4c(=O)c(C(=O)O)cn(C5CC5)c4c3OC(F)F)ccc21,"viability change, negative = cytotoxic",[1],8.47% [at 19 µM]
same,"activity, negative = inhibition",[2],10.2% [at 19 µM]
same,activation,[3],-2.33% [at 19 µM]
same,"viability change, negative = cytotoxic",[4],5.39% [at 19 µM]
same,activation,[18],2.59% [at 19 µM]
same,"activity change, negative = cytotoxicity",[7],6.72% [at 15.8 µM]
same,activation (H2AX phosphorylation),[8],4.25% [at 31.6 µM]
same,activation,[20],0.068% [at 15.8 µM]
same,"activity change, negative = cytotoxicity",[9],0.563% [at 31.6 µM]
same,"activity change, negative = cytotoxicity",[19],-15.8% [at 15.8 µM]
same,"activity change, negative = cytotoxic",[12],-6.15% [at 15.8 µM]
same,cytotoxicity,[13],0.0457% [at 15.8 µM]
same,"activity change, negative = cytotoxic",[14],-10.9% [at 15.8 µM]
same,cytotoxicity increase,[15],-4.15% [at 15.8 µM]
same,"activity change, negative = cytotoxicity",[16],-1.72% [at 15.8 µM]
O=[N+]([O-])c1cccc(C(F)(F)F)c1,Potency,[1],inactive
same,Potency,[17],inactive
same,Potency,[4],inactive
same,Potency,[18],inactive
same,Potency,[7],inactive
same,Potency,[8],inactive
same,Potency,[20],inactive
same,Potency,[9],inactive
same,Potency,[19],inactive
same,Potency,[12],inactive
same,Potency,[15],inactive
CCN1C(=O)c2ccccc2C1Nc1ccc(OCCN2CCCCC2)cc1 (stereo not drawn),Potency,[1],inactive
same,Potency,[2],inactive
same,Potency,[3],inactive
same,Potency,[4],inactive
same,Potency,[18],inactive
same,Potency,[7],inactive
same,Potency,[8],inactive
same,Potency,[20],inactive
same,Potency,[9],inactive
same,Potency,[19],inactive
same,Potency,[12],5.35 µM (active)
same,Potency,[13],inactive
same,Potency,[14],inactive
same,Potency,[15],inactive
same,Potency,[16],4.77 µM (active)

# From PubChem BioAssay (Tox21)
